# Results: PubChem BioAssay (NCATS)
# Records with an inconclusive call do not appear. Where a call stands in place of a potency, no number is given. Unmarked numbers belong to inactive results. The source made the active and inactive calls. Calls follow the shape of the dose curve; as a rule, active = well fitted cell-killing curve with a large enough effect; inconclusive = small, poorly fitted or top-dose-only effect, or effect the other way; inactive = no such curve, though single readings can be large or run the other way. Non-standard residues stand in square brackets, D forms with d. Residues, ends and D or L forms follow the SMILES beside them. *: point of attachment. Nva = CCC[C@H](N)C(=O)O; Cbz = O=C(OCc1ccccc1)*
# Test: Quantitative High-Throughput drug screen in 47 multiple myeloma cell lines against the NCATS MIPE library collection: EJM_DSMZ cell viability assay (AID 1918926; also: nearly all actives have a fitted effect of over 30% in size)
# Details: EJM myeloma cell viability, CellTiter-Glo ATP, 48 h; series mostly up to 45.8 µM
# Excerpt: PI: Beverly A. Mock Ph.D.
# Laboratory of Cancer Biology and Genetics,
# Center for Cancer Research, National Cancer Institute,
# National Institute of Health, Bethesda, Maryland
# Drug resistance and disease progression are common in multiple myeloma (MM) patients, underscoring the need for new therapeutic combinations. […] We hypothesized that effective combinations would reduce MYC expression and enhance p16 activity. […] These preclinical data identify potentially useful drug combinations for evaluation in drug-resistant MM and reveal potential mechanisms of combined drug sensitivity.
# Described herein is the primary MIPE qHTS used to cherrypick compounds. Validated compounds were then further tested for potential synergistic activiy.
# [1] Peat TJ, Gaikwad SM, Dubois W, Gyabaah-Kessie N, Zhang S, Gorjifard S, Phyo Z, Andres M, Hughitt VK, Simpson RM, Miller MA, Girvin AT, Taylor A, Williams D, D'Antonio N, Zhang Y, Rajagopalan A, Flietner E, Wilson K, Zhang X, Shinn P, Klumpp-Thomas C, McKnight C, Itkin Z, Chen L, Kazandijian D, Zhang J, Michalowski AM, Simmons JK, Keats J, Thomas CJ, Mock BA. Drug combinations identified by high-throughput screening promote cell cycle transition and upregulate Smad pathways in myeloma. Cancer Lett. 2023 Aug 1;568:216284. doi: 10.1016/j.canlet.2023.216284. Epub 2023 Jun 24. PMID: 37356470; PMCID: PMC10408729.
# SEQUENCE No. (e.g., 1, 2, 3, etc.); […] (e.g., Cells, Incubation, Reagent, etc.); VALUE and DESCRIPTION.
# 1; Cells; 5 uL; white, solid bottom 1536-well Greiner assay plate.
# 2; Compounds; 23 nL; Kalypsis pin tool (Wako USA) equipped with a 1536-well pin head to transfer to the assay plates.
# 3; Incubation; 48 hours; 37C incubation.
# 4; Reagent;5uL; CellTiter Glo (Promega).
# 5; Detector; 425V; Luminescence; Viewlux PerkinElmer.
# NOTES (numbers refer to Sequence numbers above)
# 1. The cell-based screening methods employed in this study were like those previously published. Briefly, the corresponding myeloma cell lines were screened in 1,536-well plates with 500 cells, 5-uL per well for inhibition of cell viability (assessed by measuring ATP levels with CellTiterGlo).
# 2. NCATS MIPE 4.0 library of approved and investigational drugs were added using the Kalypsis pin tool. Wells treated with DMSO only for 100% viability and media only wells for 0% viability were used as controls.
# 3. The assay plates were covered and incubated for 48 hours in a 37C, 5% CO2 incubator with controlled humidity.
# 4. After 48 hours, CellTilter-GloTM luminescent substrate mix (Promega) reagent was added to the assay plate and plates we incubated for 5 min at room temperature.
# 5. Signal was measured as median relative luminescence units on a ViewLux (PerkinElmer) multiplate reader.
# [1] Heske CM, Davis MI, Baumgart JT, Wilson K, Gormally MV, Chen L, Zhang X, Ceribelli M, Duveau DY, Guha R, Ferrer M, Arnaldez FI, Ji J, Tran HL, Zhang Y, Mendoza A, Helman LJ, Thomas CJ. Matrix Screen Identifies Synergistic Combination of PARP Inhibitors and Nicotinamide Phosphoribosyltransferase (NAMPT) Inhibitors in Ewing Sarcoma. Clin Cancer Res. 2017 Dec 1;23(23):7301-7311. doi: 10.1158/1078-0432.CCR-17-1121. Epub 2017 Sep 12. PMID: 28899971; PMCID: PMC6636827.
# Potency is read from the fitted curve at half-maximal effect.
Structure (SMILES),Potency,"viability, % of control"
c1cc(N[C@@H]2CCNC2)nc(-c2cnc3ccc(-c4cn[nH]c4)cn23)c1,13.2 µM (active),–
OC[C@@H](O)[C@@H](O)[C@H](O)[C@@H](O)CO,inactive,–
CCc1ccc(C(=O)Nc2cc(CN3CCN(C)CC3)cc(C(F)(F)F)c2)cc1C#Cc1cnc2ccnn2c1,16.6 µM (active),–
CC(C=CC=C(C)C=CC1=C(C)CCCC1(C)C)=CC=CC=C(C)C=CC=C(C)C=CC1=C(C)CCCC1(C)C,6.62 µM (active),–
C=C(C)[C@@H]1CC[C@]2(C(=O)O)CC[C@]3(C)[C@H](CC[C@@H]4[C@@]5(C)CC[C@H](O)C(C)(C)[C@@H]5CC[C@]43C)[C@@H]12,inactive,–
CCN(CC)Cc1ccc2cc(COC(=O)Nc3ccc(C(=O)NO)cc3)ccc2c1,1.05 µM (active),–
Oc1cc2c(cc1O)C1c3ccc(O)c(O)c3OCC1(O)C2 (stereo not given),inactive,–
NC(=O)N1CCC(CC(=O)N2CCC([C@H]3c4ncc(Br)cc4CCc4cc(Cl)cc(Br)c43)CC2)CC1,20.9 µM (active),–
C=CC1=C(C(=O)O)N2C(=O)[C@@H](NC(=O)C(=NO)c3csc(N)n3)[C@H]2SC1,inactive,–
CCOc1cc2c(c(F)c1OCC)C(=N)N(CC(=O)c1cc(N3CCOCC3)c(OC)c(C(C)(C)C)c1)C2,20.9 µM (active),–
O=C(Nc1cc2cc[nH]c2cn1)c1ccccc1,8.33 µM (active),–
CC(Cc1ccc(O)c(O)c1)(NN)C(=O)O (stereo not given),inactive,–
NC[C@H]1O[C@H](O[C@H]2[C@@H](O)[C@@H](O[C@H]3O[C@H](CO)[C@@H](O)[C@H](N)[C@@H]3O)[C@H](N)C[C@@H]2N)[C@H](N)C[C@H]1O,inactive,–
CC(C)NC[C@@H](C(=O)N1CCN(c2ncnc3c2[C@H](C)C[C@H]3O)CC1)c1ccc(Cl)cc1,16.6 µM (active),–
C[C@]12CCC(=O)C=C1[C@@H]1CC1[C@H]1[C@H]3[C@@H]4C[C@H]4[C@@]4(CCC(=O)O4)[C@@]3(C)CC[C@H]12 (stereo not given in full),inactive,–
CC(C)(O)CC[C@@H](O)[C@](C)(O)[C@H]1CC[C@@]2(O)C3=CC(=O)[C@@H]4C[C@@H](O)[C@@H](O)C[C@]4(C)[C@@H]3CC[C@]12C,inactive,–
COc1cc(C[C@@H](CO)[C@H](CO)Cc2ccc(O)c(OC)c2)ccc1O,0.264 µM (active),–
O=S(=O)(O)CCSSCCS(=O)(=O)O,inactive,–
CC1(C)CC(O)CC(C)(C)N1[O],inactive,–
COc1cc(OC)cc(-c2ccc3ncc4ccc(=O)n(-c5ccc(N6CCNCC6)c(C(F)(F)F)c5)c4c3c2)c1,5.9 µM (active),–

Structure (SMILES),Potency,"viability, % of control"
COc1cccc2c1C(=O)c1c(O)c3c(c(O)c1C2=O)C[C@@](O)(C(=O)CO)C[C@H]3O[C@H]1C[C@H](N)[C@H](O)[C@H](C)O1,0.209 µM (active),–
CC[C@]12C=CCN3CC[C@@]4(c5cc([C@@]6(C(=O)OC)C[C@H]7C[C@@H](C(C)(F)F)CN(Cc8c6[nH]c6ccccc86)C7)c(OC)cc5N(C)[C@H]4[C@@](O)(C(=O)OC)[C@H]1OC(C)=O)[C@@H]32,0.118 µM (active),–
C#C[C@]1(O)CC[C@@H]2[C@@H]3CCc4cc(O)ccc4[C@H]3CC[C@@]21C,6.62 µM (active),–
COc1cccc2c1C(=O)c1c(O)c3c(c(O)c1C2=O)C[C@@](O)(C(=O)CO)C[C@@H]3O[C@H]1C[C@H](N)[C@@H](O)[C@H](C)O1,0.59 µM (active),–
CCCCOc1ccc(C(=O)Nc2ccc(F)cc2F)cc1,inactive,–
COc1cccc2c1C(=O)c1c(O)c3c(c(O)c1C2=O)C[C@@](O)(C(=O)CO)C[C@@H]3O[C@H]1C[C@H](N)[C@H](OC2CCCCO2)[C@H](C)O1 (stereo not given in full),2.35 µM (active),–
CC(=O)O[C@@]12CO[C@H]1C[C@H](O)[C@@]1(C)C(=O)[C@H](O)C3=C(C)[C@@H](OC(=O)C(O)[C@@H](NC(=O)OC(C)(C)C)c4ccccc4)C[C@@](O)([C@@H](OC(=O)c4ccccc4)[C@@H]21)C3(C)C (stereo not given in full),inactive,–
C[C@@]12C[C@@]3(O)O[C@@H](O1)[C@]1(COC(=O)c4ccccc4)[C@@H]3C[C@@]12O[C@@H]1O[C@H](CO)[C@@H](O)[C@H](O)[C@@H]1O,inactive,–
CC(=O)N[C@H]1[C@@H]([C@H](O)[C@H](O)CO)OC(C(=O)O)=C[C@@H]1N=C(N)N,inactive,–
CC(=O)OC[C@@H]1O[C@@H](n2ccc(=O)[nH]c2=O)[C@H](OC(C)=O)[C@H]1OC(C)=O,inactive,–
c1coc(CNc2ncnc3nc[nH]c23)c1,inactive,–
CCC[C@@H](C=O)NC(=O)[C@H](CC(C)C)NC(=O)[C@H](CC(C)C)NC(=O)OCc1ccccc1 (Cbz-Leu-Leu-[Nva]-aldehyde),1.48 µM (active),–
O=C(O)c1ccc(Nc2ncc3c(n2)-c2ccc(Cl)cc2C(c2c(F)cccc2F)=NC3)cc1,23.5 µM (active),–
CC(C)(C)[C@H](NC(=O)c1ccc(N)c(Cl)c1)C(=O)N1CCC[C@@H]1C(=O)N[C@H](C#N)CC(=O)O,–,97.8% [at 3.51 µM]
C[C@H]1[C@@H](OC(=O)CCC(=O)O)O[C@@H]2O[C@@]3(C)CC[C@@H]4[C@H](C)CC[C@@H]1[C@@]24OO3,14.8 µM (active),–
CN(CC(=O)N(Cc1ccc(C2CCCCC2)cc1)c1ccc(C(=O)O)c(O)c1)S(=O)(=O)c1c(F)c(F)c(F)c(F)c1F,18.7 µM (active),–
C#C[C@]1(O)CC[C@@H]2[C@@H]3CCC4=CC(=O)CC[C@@H]4[C@H]3CC[C@@]21CC,inactive,–
O=C(O)C[C@H](O)C[C@H](O)C=Cc1c(C2CC2)nc2ccccc2c1-c1ccc(F)cc1,inactive,–
C[C@H](CCC(=O)O)[C@H]1CCC2C3C[C@H](O)[C@@H]4C[C@H](O)CC[C@]4(C)C3CC[C@@]21C (stereo not given in full),inactive,–
C[C@H](CCC(=O)O)[C@H]1CC[C@H]2[C@@H]3[C@H](O)C[C@@H]4C[C@H](O)CC[C@]4(C)[C@@H]3CC[C@]12C,inactive,–
